Measurements from PubChem BioAssay AID651839 (Vanderbilt Specialized Chemistry Center, 2012).
Results with a measured potency or affinity are listed apart. The source made the active and inactive calls.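 The calls were made as follows: active = compounds whose mean inhibitory potency against the glutamate signal is under 30 µM; inactive = the rest.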

Each molecule was assayed against Metabotropic glutamate receptor 3 (Rattus norvegicus) (UniProt P31422) (assay: mGlu3 negative allosteric modulator potency, dose response, HEK/GIRK cells, thallium flux, rat (AID 651839)). Settings: HEK293 GIRK rat mGlu3, thallium flux fluorescence; series mostly up to 30 µM.
Sequence of Metabotropic glutamate receptor 3 (Rattus norvegicus) (P31422 whole entry, looked up): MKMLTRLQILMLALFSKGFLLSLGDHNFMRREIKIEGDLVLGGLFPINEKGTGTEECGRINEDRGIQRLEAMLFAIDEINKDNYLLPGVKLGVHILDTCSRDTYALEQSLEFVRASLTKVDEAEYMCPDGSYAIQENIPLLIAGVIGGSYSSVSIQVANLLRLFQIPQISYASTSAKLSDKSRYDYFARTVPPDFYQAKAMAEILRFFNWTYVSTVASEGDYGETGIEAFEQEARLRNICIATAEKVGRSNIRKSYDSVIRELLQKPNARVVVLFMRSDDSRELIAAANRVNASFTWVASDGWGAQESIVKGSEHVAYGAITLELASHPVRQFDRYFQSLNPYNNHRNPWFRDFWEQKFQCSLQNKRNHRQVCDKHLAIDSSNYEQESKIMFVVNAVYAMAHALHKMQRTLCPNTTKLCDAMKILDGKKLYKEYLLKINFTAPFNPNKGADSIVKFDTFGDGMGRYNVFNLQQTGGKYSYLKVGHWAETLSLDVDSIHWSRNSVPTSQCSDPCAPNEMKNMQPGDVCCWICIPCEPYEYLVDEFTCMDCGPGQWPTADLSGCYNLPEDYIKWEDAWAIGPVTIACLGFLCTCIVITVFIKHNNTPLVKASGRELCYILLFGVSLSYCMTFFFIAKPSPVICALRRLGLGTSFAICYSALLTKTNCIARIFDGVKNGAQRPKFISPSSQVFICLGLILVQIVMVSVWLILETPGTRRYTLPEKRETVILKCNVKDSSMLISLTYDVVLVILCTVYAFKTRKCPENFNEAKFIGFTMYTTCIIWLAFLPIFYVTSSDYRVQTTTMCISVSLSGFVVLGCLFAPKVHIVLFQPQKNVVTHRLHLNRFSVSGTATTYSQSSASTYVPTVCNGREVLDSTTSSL

outcome, inactive:
COc1ccc(COc2ccc(C(=O)NCCC(C)(C)C)cc2)cc1
COc1ccc(COc2ccc(C(=O)N3CC[C@H](O)C3)cc2)cc1
COc1ccc(COc2ccc(C(=O)N3CCC(OC)C3)cc2)cc1 (stereo not given)
COc1ccc(C#Cc2ccc(C(=O)NCC(C)(C)O)cc2)c(F)c1
COc1ccc(C#Cc2ccc(C(=O)NCCC(C)(C)C)cc2)c(F)c1
COc1ccc(COc2ccc(C(=O)N3CCC(CO)C3)cc2)cc1 (stereo not given)
COc1ccc(C#Cc2ccc(C(=O)NC(C)(C)CO)cc2)c(F)c1
COc1ccc(COc2ccc(C(=O)N3CCCC(OC)C3)cc2)cc1 (stereo not given)
O=C(c1ccc2cc(-c3ccncc3)ccc2c1)N1CCCC(CO)C1 (stereo not given)
COc1ccc(COc2ccc(C(=O)N3CC[C@@H](O)C3)cc2)cc1
